# Measured values reported in the supplement of paper PMC3334620.
# Whole data set: some 33,000 sequences, median “E-score (-0.5 to 0.5)” near -0.012, cut for the highest 2% near 0.29. This excerpt belongs to a sample that is enriched for the highest values.
# Target: T1, Ybr033w (UniProt P38073)
# T1 sequence: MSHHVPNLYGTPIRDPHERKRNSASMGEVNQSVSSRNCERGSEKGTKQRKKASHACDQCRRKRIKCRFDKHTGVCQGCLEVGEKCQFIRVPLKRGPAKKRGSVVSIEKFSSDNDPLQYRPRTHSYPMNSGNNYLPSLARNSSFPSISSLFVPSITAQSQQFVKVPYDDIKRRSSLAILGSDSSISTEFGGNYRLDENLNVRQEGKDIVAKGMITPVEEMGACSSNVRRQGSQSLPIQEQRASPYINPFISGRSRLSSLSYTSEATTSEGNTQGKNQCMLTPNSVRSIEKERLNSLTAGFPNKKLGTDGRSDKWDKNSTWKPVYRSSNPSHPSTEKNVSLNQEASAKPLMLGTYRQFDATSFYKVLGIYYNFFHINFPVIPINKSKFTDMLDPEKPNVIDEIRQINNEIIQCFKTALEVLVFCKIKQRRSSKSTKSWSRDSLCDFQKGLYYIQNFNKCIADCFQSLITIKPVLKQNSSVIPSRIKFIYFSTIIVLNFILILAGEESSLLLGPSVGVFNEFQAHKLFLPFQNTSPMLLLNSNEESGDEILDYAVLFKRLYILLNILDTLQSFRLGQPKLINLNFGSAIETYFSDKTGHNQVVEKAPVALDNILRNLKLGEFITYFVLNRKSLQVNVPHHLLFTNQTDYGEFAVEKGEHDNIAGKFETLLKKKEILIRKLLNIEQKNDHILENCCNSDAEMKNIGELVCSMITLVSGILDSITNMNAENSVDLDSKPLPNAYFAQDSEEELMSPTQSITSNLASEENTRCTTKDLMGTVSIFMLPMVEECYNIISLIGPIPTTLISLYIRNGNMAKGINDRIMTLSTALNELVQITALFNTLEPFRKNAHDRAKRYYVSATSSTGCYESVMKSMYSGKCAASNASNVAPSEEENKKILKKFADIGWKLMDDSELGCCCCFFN
# Assay: PBM E-score (8-mer binding enrichment) (E-score (-0.5 to 0.5)); higher = stronger / more preferred TF binding
# Details: protein concentration: 200 nM; construct: GST-full length
# Method: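 Universal 'all 10-mer' protein binding microarrays (Agilent AMADID 015681) probed with GST-tagged S. cerevisiae TFs (full-length or DBD) made by in vitro transcription/translation (PURExpress), about 100-200 nM. Bound TF was detected with fluorescent anti-GST. Each ungapped 8-mer (which stands for itself and its reverse complement) is scored by the PBM enrichment score (E-score), a modified Wilcoxon-Mann-Whitney statistic from -0.5 to +0.5, computed with the Universal PBM Analysis Suite. Scale: above 0.35 generally sequence-specific binding.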
row,Sequence,PBM E-score
1,ATAAAAAA,0.164
2,GAAATATA,0.327
3,ACAATTTA,0.225
4,AAAAGCCC,-0.113
5,ACTTTAGG,-0.0326
6,CAGAGCGA,0.105
7,CGAGTGGC,-0.32
8,AATAAATA,0.378
9,GTTGTAGA,0.00414
10,AGAACAAT,0.209
11,ACCCTACT,0.0025
12,ATTTTGTC,0.187
13,ATTCGTGG,0.0347
14,AACAAACT,0.341
15,GCCCTCTA,-0.176
16,TAGATTCA,0.0876
17,AAGTTAAG,-0.149
18,CAGACGAG,-0.108
19,ACAATAAT,0.341
20,CGGTTGCA,-0.122
21,CAACCTTA,0.14
22,ATAAAATC,0.226
23,AATCCATC,0.14
24,AATACTCT,0.298
25,AAAAAGCG,0.112
26,CACACTGA,-0.19
27,AAGATTAG,0.219

row,Sequence,PBM E-score
1,AAGATATC,0.117
2,AACTACTC,0.119
3,AAAAGTTT,0.266
4,AAATTAGT,0.206
5,CGAACATA,0.2
6,ACTATTAA,0.325
7,ATAATACC,0.187
8,GGTAATAA,0.228
9,ACCAACAC,-0.0108
10,ATAAGGAC,-0.0427
11,GTTCGGAA,0.316
12,ATATAAAC,0.142
13,GTAAGTCA,0.0193
14,CGGAAAGA,-0.0353
15,AATAATTC,0.386
16,CTGCCCAC,-0.165
17,ACAAAAAA,0.18
18,CATTTACA,0.197
19,CACTAATG,0.0973
20,CATATTAG,0.202
21,GGGTCCTA,-0.279
22,GAATAAAC,0.142
23,TGAACAAA,0.284
24,CATTAAAA,0.319
25,ACTTTTAG,0.0501
26,GTGATCAC,-0.181
27,CGACGGTA,-0.0307

row,Sequence,PBM E-score
1,AATCCACT,0.193
2,AACTACTA,0.298
3,ACGCGCGC,-0.0247
4,ATAATAAG,0.18
5,AGTATTTG,0.159
6,AGGGATCA,0.169
7,ATTAACGG,0.159
8,ATTTTCCA,0.361
9,CTCGTGGC,-0.173
10,ACTCCTCA,-0.135
11,AATTTTAT,0.331
12,CTATTGAG,-0.0501
13,GAATAAGC,0.189
14,ACGGGAGT,0.0679
15,CAAGGTGA,-0.103
16,CTGCGGTC,-0.262
17,GAAGAGCC,-0.13
18,ACTTATAC,0.244
19,ATAGATTG,0.107
20,AATTTAAT,0.319
21,CCAGATTC,-0.16
22,AAAGTACT,0.177
23,AATTAAAG,0.217
24,AGGATTCA,0.114
25,ATAATCTC,0.293
26,AAACTCAT,0.274
27,TACTCACA,0.158

row,Sequence,PBM E-score
1,AACCACAT,0.00349
2,TATACTGA,0.351
3,CAAATACC,0.112
4,CGATCTAC,-0.0159
5,TGGGAAAA,0.316
6,TATATAAA,0.282
7,GTCATTAA,0.203
8,AGTCACCG,-0.104
9,TAGTTAAA,0.296
10,CTATTCAA,0.0501
11,CAGATTAA,0.291
12,AATGTGAA,0.313
13,CTATTTTA,0.252
14,AAATAAAT,0.298
15,AGAAATTG,0.281
16,ATATATAT,0.141
17,GGTGCACC,-0.253
18,AGTGGTAG,0.0179
19,AATTTACC,0.103
20,ACCGTGAC,-0.159
21,AATACATC,0.297
22,ATAATATC,0.28
23,AATTTCTA,0.209
24,ACGGAATA,0.351
